The values that follow come from PubChem BioAssay AID488969 (Vanderbilt High Throughput Screening Facility, 2010).

Over roughly 110,000 compounds, “z-score” has its median near -0.1; the highest 2% begin near 2. Only a selection was taken, and the highest values are over-represented in it overall. Activity calls are given as the source filed them.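 How the source made its calls: active means z-score in the third read window above 3 or below -3; inactive means the rest.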

The target in this experiment is Metabotropic glutamate receptor 8 (Rattus norvegicus) (UniProt P70579). In words: rat mGluR8 modulators via GIRK flux, primary screen, cell-based, thallium flux, HTS (AID 488969). The following applies: HEK293 rat mGluR8, GIRK (G protein-gated inwardly rectifying potassium channel) thallium flux, FluoZin2; at 10 µM; stronger effect = higher value; submaximal glutamate (EC20) added with thallium.
Sequence of Metabotropic glutamate receptor 8 (Rattus norvegicus) (P70579 whole entry, looked up): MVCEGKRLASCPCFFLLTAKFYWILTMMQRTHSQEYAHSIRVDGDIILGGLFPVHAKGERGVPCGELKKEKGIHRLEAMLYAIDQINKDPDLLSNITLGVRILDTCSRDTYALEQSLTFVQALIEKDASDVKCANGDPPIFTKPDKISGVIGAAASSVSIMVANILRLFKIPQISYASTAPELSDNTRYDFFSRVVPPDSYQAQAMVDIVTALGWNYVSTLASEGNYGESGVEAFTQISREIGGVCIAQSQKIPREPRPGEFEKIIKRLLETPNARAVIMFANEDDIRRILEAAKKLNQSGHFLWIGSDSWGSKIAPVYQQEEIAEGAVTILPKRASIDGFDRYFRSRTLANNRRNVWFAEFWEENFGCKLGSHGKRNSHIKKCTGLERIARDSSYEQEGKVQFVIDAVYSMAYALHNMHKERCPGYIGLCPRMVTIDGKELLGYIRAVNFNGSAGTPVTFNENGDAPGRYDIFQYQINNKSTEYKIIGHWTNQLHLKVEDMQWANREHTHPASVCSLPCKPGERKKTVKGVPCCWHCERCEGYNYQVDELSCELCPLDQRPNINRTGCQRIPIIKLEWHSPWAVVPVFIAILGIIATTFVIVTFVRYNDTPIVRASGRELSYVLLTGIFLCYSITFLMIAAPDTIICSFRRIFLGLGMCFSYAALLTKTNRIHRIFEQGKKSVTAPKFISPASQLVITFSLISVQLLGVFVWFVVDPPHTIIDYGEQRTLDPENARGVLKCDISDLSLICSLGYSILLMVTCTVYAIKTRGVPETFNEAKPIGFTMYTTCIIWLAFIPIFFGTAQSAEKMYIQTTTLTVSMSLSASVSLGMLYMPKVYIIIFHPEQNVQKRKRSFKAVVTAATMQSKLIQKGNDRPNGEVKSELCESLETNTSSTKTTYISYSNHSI
With `CCC(c1nnc(SCC(=O)Nc2nnc(-c3ccccc3)o2)o1)N(C)C` (configuration not stated), the z-score is -0.0751.

`CCOC(=O)c1c(N)sc2c1CCC(CC)C2` (configuration not stated): the z-score was 0.0842.

In turn, `COc1cc2c(C)nc3onc(-c4ccccc4)c3c2cc1OC` displayed a z-score of -0.241.

The molecule `Nc1c(CO)nnn1-c1ccccc1` returned a z-score of -0.379.

In turn, `CCOC(=O)C(C)(C)Sc1nc2c(cnn2-c2ccc(Cl)cc2)c(=O)[nH]1` gave a z-score of -0.781.

`CCOC(=O)CSc1ncc(-c2ccccc2)cn1`: the z-score was -0.0802.

In turn, `CCc1ccc(/C=C(\Cl)c2nc3cc(Cl)ccc3c(=O)[nH]2)cc1` registered a z-score of 0.511.

As to `CCOC(=O)CCSc1nc(C)c2cc(OC)ccc2n1`, the z-score was -0.0662.

The molecule `Cc1ccc(C(=O)NCC2CCCO2)cc1[N+](=O)[O-]` (configuration not stated) registered a z-score of 0.0557.

`O=C(Nc1cccc(F)c1)NC1CCCCC1` came in with a z-score of 0.258.

Molecule `CCOC(=O)C1CCc2sc(N)c(C#N)c21` (configuration not stated) displayed a z-score of 2.38.

`Cc1ccc(-n2nnnc2SCC(=O)NCCC2=CCCCC2)c(C)c1`: the z-score is 0.08.

`C=CCN(C)CC/C=C1\c2ccccc2CSc2ccccc21` came in with a z-score of 1.99.

Turning to `O=C(N/N=C/c1ccc([N+](=O)[O-])s1)c1cccc(Br)c1`, the z-score is 6.96 (active).

Take `Cc1ccc2cccc(NC(=S)NC(=O)c3ccnn3C)c2n1`: the z-score turned out to be 2.25.

`Cc1ccc(Nc2nc3nonc3nc2N(C)C)cc1` yielded a z-score of -0.0276.

Consider `CCCCCn1c(=N)n(CC(O)COc2ccccc2OC)c2ccccc21` (configuration not stated), for which the z-score stood at -1.11.

`CCOC(=O)c1ccc(NC(=O)CSc2nnc(-c3cccs3)n2C)cc1` yielded a z-score of -0.387.

Turning to `O=C(Cn1cccc1)N1CCN(c2ccc(F)cc2)CC1`, the z-score is -0.241.

`O=C1c2ccccc2CN1CCNS(=O)(=O)c1ccc(Cl)cc1` yielded a z-score of -0.0894.

As for `Cc1nn(CC(=O)Nc2ccc(Cl)c(S(=O)(=O)N(C)C)c2)c(C)c1[N+](=O)[O-]`, the z-score is 4.55 (active).

In turn, `COC(=O)c1c(N)c(C#N)c(C)n1-c1ccccc1` returned a z-score of -0.272.

With `Cn1ncc2c(NCc3ccccc3)ncnc21`, the z-score was -0.129.

As for `Cc1oncc1C(=S)Nc1ccccc1`, the z-score is 12.4 (active).

In the case of `CC1CN(CC(=O)c2c(N)n(Cc3ccccc3)c(=O)n(C)c2=O)CC(C)O1` (configuration not stated), the z-score turned out to be 0.178.

In the case of `Cc1nc(NC(=O)COc2ccccc2)sc1C(=O)Nc1ccccc1`, the z-score is -0.075.

Take `COc1ccc(OCCC(=O)OCC(=O)NCc2ccccc2)cc1`: the z-score was -0.332.

`Cc1ccsc1-c1n[nH]c(=S)n1C1CCCCC1` showed a z-score of 0.261.

`Cn1cccc1Cc1nnc(SCC(=O)N2CCN(c3ccccc3)CC2)n1-c1ccc(F)cc1` showed a z-score of -0.223.

`Cc1ccc(C(=O)N2CCN(c3ccc(C(F)(F)F)cn3)CC2)c(C)c1` displayed a z-score of -0.0998.

Consider `O=C(NNC(=O)c1sccc1-n1cccc1)c1cccc(Cl)c1`, for which the z-score is 4.1 (active).

`Cc1c(NC(=O)C(C)OC(=O)c2cccs2)c(=O)n(-c2ccccc2)n1C` (configuration not stated) gave a z-score of 0.0558.

Take `Cc1c(NC(=O)C(C)Sc2nnc(-c3ccccc3)o2)c(=O)n(-c2ccccc2)n1C` (configuration not stated): the z-score was -0.308.

`COC(=O)c1cc(NC(=O)c2ccoc2C)cc(C(=O)OC)c1`: the z-score was 4.89 (active).

`Cc1cc(C)c2c(N)c3ccccc3nc2n1` registered a z-score of -0.0162.

The molecule `CCOc1ccc(-n2c(=S)sc3c(=O)[nH]c(SCC(=O)NC(C)CC)nc32)cc1` (configuration not stated) registered a z-score of -0.859.

The molecule `Cc1ccc(OCC(=O)NC(=S)Nc2ccc(Br)c(C)n2)cc1` returned a z-score of 1.02.

For `O=C(N1CCCCC1)N1CCN(C(=O)N(c2ccccc2)c2ccccc2)CC1`, the z-score was 3.16 (active).

For the molecule `COc1cccc(NC(=O)c2ocnc2C)c1`, the z-score was -0.0866.

`CCN(C(=O)CSc1nc2cc(C(F)(F)F)ccc2n1Cc1ccccc1)C1CCS(=O)(=O)C1` (configuration not stated) yielded a z-score of -0.724.

The molecule `CCCc1cc(-c2nc(-c3ccc(Cl)cc3)cs2)ccn1` displayed a z-score of -0.136.

Regarding `CCCN1C(=O)/C(=C/c2ccc(C)s2)NC1=S`, the z-score is 13.9 (active).

As to `COc1ccc(OC)c(NC(=S)N2CCN(C/C=C/c3ccccc3)CC2)c1`, the z-score was -0.183.

With `COC(=O)CCc1c(C)c(C#N)c2nc3ccccc3n2c1N1CCCC1`, the z-score was -0.478.

Molecule `Cc1ccc(-n2c(SCC(N)=O)nnc2-c2ccccn2)cc1C` showed a z-score of 0.0328.

The molecule `COCCNC(=O)c1cnn2c1NC(c1ccco1)CC2C(F)(F)F` (configuration not stated) came in with a z-score of 0.0267.

Turning to `CC(c1ccc(Cl)cc1)n1c(-c2ccc3ccccc3n2)n[nH]c1=S` (configuration not stated), the z-score is 7.23 (active).

Molecule `COc1ccc(NC(=O)c2ccc3snnc3c2)cc1` came in with a z-score of -0.112.

For the molecule `COc1ccccc1NC(=O)CSc1ccc2nnc(-c3cccnc3)n2n1`, the z-score amounted to -0.277.

`Cn1c(C(=O)NCCN2CCc3ccccc3C2)cc2c(=O)n(C)c3ccccc3c21`: the z-score was 2.7.

`O=C(CC(=O)c1ccccc1)Nc1ccc2c(c1)OCCO2` yielded a z-score of -0.987.

In turn, `CCc1sc(C(=O)Nc2ccc(F)cc2C)cc1C` displayed a z-score of -0.0957.

Molecule `COc1ccc(CNC(=O)COC(=O)c2cc(-c3ccc(Cl)s3)nc3ccccc23)cc1` gave a z-score of -0.432.

Consider `CCCCn1c(SCC(=O)/C(C#N)=C(\C)N)nc2ccccc2c1=O`, for which the z-score was 5.63 (active).

In turn, `COc1cc(S(=O)(=O)N(Cc2ccccc2)Cc2ccccn2)ccc1-n1cnnn1` registered a z-score of -0.0596.

With `CC(C)(C)c1ccc(C(=O)NC(=S)Nc2nc3c(s2)CCCC3)cc1`, the z-score was 1.95.

`O=C(c1cn(-c2ccccc2)nc1-c1cccs1)N(CCO)Cc1ccccc1` gave a z-score of -0.178.

Turning to `Cn1c(C(=O)NCCCN2CCc3ccccc3C2)cc2c(=O)n(C)c3ccccc3c21`, the z-score was 0.807.

In turn, `CCc1c(C)nc2ncnn2c1Nc1ccc(C(C)=O)cc1` displayed a z-score of 0.0606.

`CCNC(=O)CN(c1ccc(OC)c(OC)c1)S(=O)(=O)c1ccccc1`: the z-score is -0.11.

`CC(C)n1nc(C(=O)OCC(=O)c2c[nH]c3ccccc23)c2ccccc2c1=O` returned a z-score of -2.75.

Turning to `COc1ccc(-c2csc(Nc3ccc(S(N)(=O)=O)cc3)n2)cc1`, the z-score came out at -0.213.

In turn, `O=C(CN1CCNCC1)Nc1ccc(Oc2ccccc2)cc1` gave a z-score of 2.35.

`CSc1nc(Cc2ccc(Cl)cc2)nc2ccccc12` gave a z-score of 0.221.

Take `Cc1cccc(N2CCN(C(=O)c3ccc(Cl)c(S(=O)(=O)N4CCc5ccccc5C4)c3)CC2)c1C`: the z-score was 3.61 (active).

On to `CCOc1ccc(NS(=O)(=O)c2ccc3c(c2)CCN3C(=O)C2CCC2)cc1`, for which the z-score turned out to be -0.102.

`O=C(CCCOc1ccc(Cl)cc1Cl)N1CCCc2ccccc21`: the z-score was -0.0365.

Take `COc1ccc(/C=N/n2c(=S)n(C)c3ccccc32)cc1OC`: the z-score worked out at 0.103.

Molecule `CCOC(=O)C1CCCN(C(=O)c2cn(CC(C)C)c(=O)c3cc(OC)c(OC)cc23)C1` (configuration not stated) returned a z-score of -0.759.

Molecule `CC(C)NC(=O)C12CC3CC(C1)CC(n1cnc(Cl)n1)(C3)C2` had a z-score of -0.0733.

As to `COc1ccc(CN(CCC#N)C(=S)NC(=O)c2ccccc2)cc1`, the z-score is 4.49 (active).

In the case of `CC(=O)c1cccc(N(CC(=O)Nc2ccc(F)cc2)S(C)(=O)=O)c1`, the z-score was 2.52.

Take `CCn1cc(C2=NCCO2)c2ccccc21`: the z-score worked out at 2.2.

In the case of `CC(=O)Cc1nsc(NC(=O)c2cc(-c3ccc(Cl)c(Cl)c3)oc2C)n1`, the z-score was found to be -0.22.

For the molecule `CN(/N=C/c1ccc(O)cc1O)c1nc(-c2ccccc2)cc(-c2ccccc2)n1`, the z-score was found to be 0.141.

For `COc1cc(NC(=O)c2ccc(COCC(F)(F)F)cc2)cc(OC)c1OC`, the z-score was -0.608.

`CCOC(=O)N1CCN(Cc2nc3c(c(=O)n(C)c(=O)n3C)n2Cc2ccccc2C)CC1`: the z-score is -0.27.

`Clc1ccc2c(NNc3ccccc3Cl)ccnc2c1` showed a z-score of -0.353.

`Cc1cccc2cc(C(c3nnnn3C(C)(C)C)N3CCN(C(=O)c4ccco4)CC3)c(=O)[nH]c12` (configuration not stated): the z-score stood at 0.516.

In turn, `CC(C)(C)N=C1NN=C(c2cc3ccccc3o2)CS1` displayed a z-score of -0.336.

`Cc1ccc(-c2nn(CC(=O)Nc3ccc4c(c3)nc3n4CCOC3)c(=O)c3ccccc23)cc1`: the z-score was found to be -0.236.

With `Cc1cc(=O)oc(C)c1C(=O)N1CCN(C(c2ccccc2)c2ccccc2)CC1`, the z-score was 0.596.

As to `CCOc1ccc(NC(=O)CSCC(=O)O)cc1`, the z-score was -0.178.

`CCNC(=S)N/N=C(\C)c1cccc([N+](=O)[O-])c1`: the z-score was 0.559.

Molecule `CCCCc1nc(NCc2ccccc2)c(C#N)c2c1COC(C)(C)C2` displayed a z-score of 0.531.

Regarding `O=C(OC(C(=O)NCC1CCCO1)c1ccc(F)cc1)c1cccs1` (configuration not stated), the z-score was -0.0339.

`S=c1[nH]cc(-c2ccc(Cl)cc2)n1-c1ccccc1` displayed a z-score of 1.94.

For the molecule `CC(=O)C1=C(O)C(=O)N(c2cccc(C(=O)O)c2)C1c1ccc(F)cc1` (configuration not stated), the z-score is -0.153.

On to `COC(=O)c1ccccc1NC(=O)c1cccc(NC(=O)CSCc2ccccc2)c1C`, for which the z-score was -0.0727.

In turn, `CCOC(=O)c1c(NC(=O)C2C3C=CC(CC3)C2C(=O)O)sc(C)c1C` (configuration not stated) gave a z-score of 0.959.

In turn, `CC(=O)Nc1ccc([N+](=O)[O-])cn1` showed a z-score of -0.229.

On to `C=CCOn1c(=O)c(-c2cccs2)[n+]([O-])c2ccccc21`, for which the z-score was 3.49 (active).

The molecule `Cc1nnn(C23CC4CC(CC(C4)C2)C3)n1` displayed a z-score of -0.708.

For the molecule `COCCOC(=O)C(C#N)c1nc2ccccc2nc1N1CCCC1` (configuration not stated), the z-score was -0.268.

In turn, `CC1CCc2nc(NC(=O)CN3CCN(Cc4ccc5c(c4)OCO5)CC3)sc2C1` (configuration not stated) had a z-score of 2.47.

For `O=C(O)c1ccccc1NS(=O)(=O)c1cccc(C(F)(F)F)c1`, the z-score is -0.814.

`O=[N+]([O-])c1ccc(N2CCCCC2)cc1NCCOc1ccccc1` yielded a z-score of 0.0562.

On to `Cc1ccccc1NC(=O)CNc1ccc(Cl)c(C(F)(F)F)c1`, for which the z-score amounted to -0.365.

Take `CC(c1ccco1)N(C(=O)c1ccccc1NS(=O)(=O)c1ccc(Cl)c([N+](=O)[O-])c1)c1ccccn1` (configuration not stated): the z-score is 0.843.

`S=c1[nH]nc(-c2ccc3ccccc3n2)n1-c1ccc(Cl)cc1` gave a z-score of 0.934.

In the case of `NC(=O)Nc1cccc2ccccc12`, the z-score is 4.53 (active).

For the molecule `Cc1ccccc1CN1C2=NCCCN2c2ccccc21`, the z-score is 3.26 (active).

The molecule `CCOC(=O)c1c(C)c(C(=O)Nc2cc(OC)ccc2OC)c(C)n1CC` showed a z-score of -0.853.

As for `CC(C)C(=O)NC(=S)Nc1nnn(C)n1`, the z-score was 0.169.

`CN1CCN(C(=O)NC2CCCCC2)CC1` yielded a z-score of -0.173.

`O=C(NCCc1ccc(Cl)cc1)C1CCC(=O)N1Cc1ccccc1Cl` (configuration not stated) came in with a z-score of -0.0695.

In the case of `COCCCNC(=O)C(C#N)c1nc2ccccc2nc1N1CCCC1` (configuration not stated), the z-score is -0.459.

In turn, `O=C(N/N=C/C1CCCCC1)c1cc(Cl)ccc1O` returned a z-score of 0.618.

Take `CCn1c(CCCOc2ccc(Cl)cc2Cl)nnc1SCC(=O)Nc1cccc(F)c1`: the z-score is -0.135.

As for `Cc1ccc(SCc2nc3ccccc3[nH]2)cc1`, the z-score was determined as -0.0609.

For the molecule `CCOC(=O)c1cc(OC(=O)c2cccnc2)n(-c2ccccc2)n1`, the z-score is -0.265.

Consider `CCN(C(=O)c1cc2ccccc2oc1=O)c1cccc(C)c1`, for which the z-score worked out at 0.00276.
